Data from PubChem BioAssay AID778 (Sanford-Burnham Center for Chemical Genomics, 2007).
About 20,000 (21%) of roughly 96,000 compounds were called active. A selection follows. A number with no mark means an inactive call.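 The calls were made as follows: active = CYP2C19 inhibition above a set limit at 5 µM in the primary screen (cut at about 50% in these data); inactive = the rest.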

molecular target: Cytochrome P450 2C19 (Homo sapiens) (UniProt P33261); assay: blockers of cytochrome P450 2C19 activity – biochemical, luminescence, ADME assay, primary screen (AID 778); details: CYP2C19 Supersomes, luciferin-H EGE luminescence, 30 min; at 5 µM; stronger effect = higher value;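 also: plate controls were negative control wells for no effect and 2.5 mM tranylcypromine positive control for full effect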
Sequence (P33261 whole entry, looked up): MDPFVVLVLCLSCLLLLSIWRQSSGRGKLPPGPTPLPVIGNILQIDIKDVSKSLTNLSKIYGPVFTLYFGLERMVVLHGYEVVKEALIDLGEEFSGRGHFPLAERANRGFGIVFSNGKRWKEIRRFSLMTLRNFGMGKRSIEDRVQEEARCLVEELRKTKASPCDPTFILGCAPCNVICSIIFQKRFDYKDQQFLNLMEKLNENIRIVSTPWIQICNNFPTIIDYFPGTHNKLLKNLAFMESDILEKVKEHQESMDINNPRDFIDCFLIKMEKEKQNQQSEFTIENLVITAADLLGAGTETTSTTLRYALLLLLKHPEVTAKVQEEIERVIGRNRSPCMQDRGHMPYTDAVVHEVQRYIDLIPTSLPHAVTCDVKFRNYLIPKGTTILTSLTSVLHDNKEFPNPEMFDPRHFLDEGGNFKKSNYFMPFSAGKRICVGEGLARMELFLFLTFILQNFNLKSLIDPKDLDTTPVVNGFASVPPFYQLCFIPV

Compound	inhibition
COc1cccc2cc(C(C)N(CCCN3CCOCC3)C(=O)Nc3ccc(Cl)cc3)oc12 (stereo unspecified)	48.4%
N/C(=N\OC(=O)Nc1ccc(Cl)c(Cl)c1)c1ncc(C(F)(F)F)cc1Cl	-13.4%
COc1ccc(CCN2C(=O)c3[nH]nc(-c4ccccc4O)c3C2c2ccc(C)cc2)cc1OC (stereo unspecified)	21.1%
Cc1ccc(C)c(NC(=O)c2ccc(OC(=O)c3ccco3)cc2)c1	4.9%
CCC12CN3CC(CC)(CN(C1)C31C(=O)N(C)c3ccc(C)cc31)C2=O (stereo unspecified)	15.6%
COc1ccc(F)cc1S(=O)(=O)Nc1ccc2c(c1)OCO2	69.4% (active)
CC(C)CNC(=O)CC(c1ccccc1)c1c(O)ccc2ccccc12 (stereo unspecified)	58.9% (active)
CSc1nc(-c2ccco2)nn1C(=O)CCc1ccccc1	-16.6%
Cc1noc(NS(=O)(=O)c2ccc(N/C=C/C(=O)c3ccccc3)cc2)c1C	-5.7%
O=C(Nc1ccccc1C(=O)N1CCOCC1)C1CCC(=O)N1C1CCCC1 (stereo unspecified)	-12.6%
CCC1CCCCN1CCCNC(=O)Cn1nc(-c2ccccc2)ccc1=O (stereo unspecified)	-1.3%
COc1ccc(-c2cc(C(F)(F)F)n3nc(C(=O)N4CCOCC4)c(Cl)c3n2)cc1	-7.1%
CC(C)NS(=O)(=O)c1ccc(NC(=O)C2CCCCC2)cc1	13.3%
COc1cccc(Oc2ccc(N)cc2)c1	64.1% (active)
O=C(NCCCN1CCOCC1)c1cnn2c(-c3ccccc3)cc(-c3ccccc3)nc12	-3.7%
O=C1OC(NC(=O)c2ccccc2)C(N2CCOCC2)=C1Cl (stereo unspecified)	52.8% (active)
Cn1c(SCC(=O)N2CCOCC2)nnc1-c1ccc(NC(=O)c2ccccc2F)cc1	2.8%
CSc1ccccc1C(=O)Nc1cccc(C(C)=O)c1	3.3%
CCCOC(=O)c1[nH]c2c(c1C)C(=O)CC(c1cccs1)C2 (stereo unspecified)	39.9%
O=C(c1ccccc1)N1CCN(c2ccc([N+](=O)[O-])c(NCc3ccco3)c2)CC1	82.3% (active)
CCCc1ccc(-c2csc(NC(=O)Cc3cccs3)n2)cc1	28%
CC1CCCC(C)N1C(=O)CN1CCN(c2nc(-c3ccc(F)cc3)cs2)CC1 (stereo unspecified)	7.4%
Cc1nn(-c2ccccc2)c(Cl)c1C(=O)Nc1ccccc1	39.2%
CCC1(CC)NC(=O)N(CC(=O)OCC(=O)Nc2ccc(C(F)(F)F)cc2)C1=O	-6.3%
Cc1nc(C)c(-c2csc(NCCc3ccccc3)n2)s1	39.4%
C=CCNc1nc(C)nc(OC)n1	-16.5%

Compound	inhibition
Cc1cc2cc3c(cc2nc1SCC(=O)Nc1c(C)cccc1C)CCC3	15.7%
O=C(NC1(C(F)(F)F)N=C2SCCN2C1=O)c1ccco1 (stereo unspecified)	-15.5%
COC(=O)c1ccccc1NC(=O)c1ccccc1NS(C)(=O)=O	62.7% (active)
COc1ccc2nc(SCC(=O)Nc3c(C)cc(C)cc3C)[nH]c2c1	64.3% (active)
Cc1cccc(-n2c(O)c(C=Nc3ccccc3N)c(=O)[nH]c2=O)c1	-2.2%
Cc1ccc(C(=O)N2CCN(C3CCCCC3)CC2)s1	52.8% (active)
COc1ccc(C2CC(=O)C=C(NCC3CCCO3)C2)cc1 (stereo unspecified)	19.6%
CCc1ccccc1NC(=O)CSc1nnc([C@@H](NC(=O)OC(C)(C)C)C(C)C)o1	8%
CC1=C(C(=O)Nc2ccccc2)C(c2cccs2)C(C#N)=C(SCC#N)N1 (stereo unspecified)	88.8% (active)
CCCS(=O)(=O)N1CCCC(C(=O)NCc2ccco2)C1 (stereo unspecified)	-10.8%
COc1ccc2oc(=O)c(C(=O)N3CCCc4ccccc43)cc2c1	10.2%
O=c1c(-c2ccccc2)coc2c(CN3CCOCC3)c(O)ccc12	10.1%
Cc1oc(-c2ccccc2F)nc1CS(=O)(=O)CC(=O)NCCCN(C)C1CCCCC1	-10.6%
O=C1Nc2cc(Cl)c(Cl)cc2N(O)N1c1cc(Cl)cc(Cl)c1	-1.7%
COc1ccc(OC)c(CN2C(=O)CCC2(C)C(=O)NC2CCCCCC2)c1 (stereo unspecified)	18.1%
Cn1cnc([N+](=O)[O-])c1Sc1ccccc1	30.3%
CCCn1nnc2sc3c(c2c1=O)CCC(C)C3 (stereo unspecified)	28.3%
Cn1c(CO)cnc1SCc1ccccc1	39.7%
O=C(COC(=O)c1ccc(S(=O)(=O)N2CCc3ccccc3C2)cc1)NC(=O)NCc1ccco1	8.9%
Cc1nc(-c2ccccc2)sc1-c1nc(-c2ccccc2)ncc1S(=O)(=O)c1ccccc1	5.1%
COc1ccc(-c2[nH]nc3c2C(c2ccncc2)C(C#N)=C(N)O3)cc1 (stereo unspecified)	-1.2%
O=C(Cc1ccc(-n2c(=O)[nH]c3ccccc3c2=O)cc1)N1CCN(c2cccc(Cl)c2)CC1	40.3%
Cn1c(=O)n(C)c2cc(/C=N/NC(=O)c3cccc(Br)c3)ccc21	6.4%
COc1ccc2c(c1)cc1n2CCN=C1NN	92.9% (active)
Cc1ccc(NC(=S)NC2CCCC2)cc1	54.5% (active)
CCCn1c(SCC(=O)N2CCc3ccccc32)nnc1-c1ccncc1	83.8% (active)

Compound	inhibition
CC(C)(C)N1CC(c2nc3ccccc3n2Cc2ccc(F)cc2)CC1=O (stereo unspecified)	12.1%
COc1ccccc1N(C(=O)Cn1nnc2ccccc21)C(C(=O)NCc1ccco1)c1ccc(C)o1 (stereo unspecified)	68% (active)
O=C(c1ccc(S(=O)(=O)N2CCOCC2)cc1)N1CCN(c2ccccc2)CC1	-4.7%
CCOc1ccc(NC(=O)CSc2nc3c(c(=O)n2-c2ccccc2OC)SCC3)cc1	37.5%
COc1cc(/C=N/O)cc(Br)c1OS(=O)(=O)c1ccc(C)cc1	73.4% (active)
Cc1cccn2c(=O)c3cc(C(=O)N4COCC4(C)C)n(C)c3nc12	0.5%
CCOC(=O)C1CCN(C(=O)COc2cc(C)c(Br)c(C)c2)CC1	86.3% (active)
Cc1cc(Cl)c(S(=O)(=O)Nc2ccc3c(c2)OCCO3)cc1OCC(N)=O	15.3%
COc1cc(Cl)c(C)cc1NC(=O)CSc1nnc(-c2ccco2)n1CC(C)C	96.1% (active)
CCn1cc(C(=O)N/N=C(/C)c2ccc(F)cc2)c(=O)c2cc(F)c(N3CCCC3)cc21	39.5%
CC(=O)c1cc(-c2ccccc2)[nH]c1N1CCCC1	10.4%
CSCC[C@H](NC(=O)NCc1cccs1)C(=O)O	-4.9%
O=C(O)C1CCN(C(=O)OCc2ccccc2)CC1	31.9%
COCCCN1C(=O)c2ccc(C(=O)Nc3ccc(OC)cc3OC)cc2C1=O	61.8% (active)
COC(=O)c1sc2ncccc2c1OCc1ccc(Cl)cc1Cl	-1.5%
Cc1cc(C)c2nc(NC(=O)C3CCCO3)sc2c1 (stereo unspecified)	14.4%
CCOc1cccc(NC(=O)C2CCCN(S(=O)(=O)c3ccc(OC)cc3)C2)c1 (stereo unspecified)	48.2%
C=CCn1c(C2CC(=O)N(c3ccc(C)cc3)C2)nc2ccccc21 (stereo unspecified)	76.7% (active)
O=C(CCCN1C(=O)CCC1=O)Nc1ccc(Cl)c(C(F)(F)F)c1	11.2%
CCOC(=O)c1c(NC(=O)CCC(=O)NCc2ccco2)sc2c1CCCC2	10.1%
CCN1C(=O)/C(=C\N2CCN(c3ccccc3)CC2)SC1=S	17.4%
Cn1c(SCC(=O)OC2CCCCC2)nnc1-c1ccc(S(=O)(=O)N2CCCC2)cc1	5.7%
c1ccc(C2CCC(N3CCC(N4CCCCC4)CC3)CC2)cc1 (stereo unspecified)	-4.1%
COc1c(Br)cc2c(C)c(C(=O)N3CCOCC3)oc2c1Br	33.1%
CSc1nnc2c(n1)OC(c1cn(C)c3ccccc13)N(C(C)=O)c1ccccc1-2 (stereo unspecified)	0.8%
O=C(NC1CCCCC1)C1c2ccccc2C(=O)N1Cc1ccco1 (stereo unspecified)	12.4%

Compound	inhibition
Cc1cc(C)c(C#N)c(SCS(=O)c2ccc(C(C)(C)C)cc2)n1 (stereo unspecified)	78.5% (active)
CCOC(=O)c1nnn(-c2nonc2-n2cccc2)c1CN1CCC(C(=O)OCC)CC1	98% (active)
Cc1ccc(S(=O)(=O)N(C)C2(C)CCS(=O)(=O)C2)cc1 (stereo unspecified)	18.3%
CCc1ccc(CNC(=O)C2CC(=O)N(CCc3ccc(C)cc3)C2)cc1 (stereo unspecified)	54.2% (active)
CCC1CCCCN1CCCNC(=O)C1CCC(Cn2c(=O)[nH]c3ccccc3c2=O)CC1 (stereo unspecified)	6%
Cc1ccccc1-n1c(C)cc(/C=N/NC(=O)c2ccc(CN3CCOCC3)cc2)c1C	24.3%
N#Cc1c(C(F)(F)F)cc(-c2ccccc2)nc1SCC(=O)N1CCOCC1	0%
C=CCn1c(=O)c2ccccc2n2c(SCC(=O)N3CCCc4ccccc43)nnc12	36.5%
CCOC(=O)c1cc(NC(=O)SCC(=O)O)c(C)nc1C	24.3%
COc1cc(C2C3C(=O)N(c4ccccc4)C(=O)C3ON2c2ccccc2)ccc1O (stereo unspecified)	58.5% (active)
CC(C)c1cc(C(=O)O)on1	-10.8%
Cc1ccc(CCNC(=O)C2CCN(S(=O)(=O)N3CCCC3)CC2)cc1	12.2%
O=S1(=O)C=C(SCCN2CCCC2)c2ccccc21	28.3%
N#CCCN(CCC#N)c1nnc(-c2ccccc2)s1	29%
COc1ccc(Cc2nnc(NC(=O)Cc3cccs3)s2)cc1	17.2%
c1ccc(Nc2nc(-c3ccncc3)cs2)nc1	98.6% (active)
CCCc1nc(-c2ccccc2O)n(-c2ccccc2)n1	34%
COC(=O)c1ccc(CSc2nc3ccccc3c(=O)n2-c2cccc(OC)c2)o1	98.4% (active)
COc1ccc(O)c(C=Nc2cc(C)on2)c1	1.5%
Cn1c(-c2ccc(F)cc2)cnc1SCC(=O)NCc1ccco1	10.8%
O=S(=O)(c1ccc(Sc2nnc3ccccn23)nc1)N1CCOCC1	13.2%
CCOc1cc(C(=S)N2CCOCC2)ccc1O	12.3%
CCOCCCNC(=O)C(NC(=O)CNC(=O)c1ccccc1)c1ccc(C)cc1 (stereo unspecified)	-8.2%
